# Results as given in the supplement of paper PMC8728848.
# Only a selection was taken, and the strongest signals are over-represented in it overall.
# Tests used:
# Assay in all cases: glycan array binding signal (z-score within array); higher = stronger binding
# Details in all cases: glycan notation: IUPAC condensed, linker removed
# [1] = target: Fuc(a1-2)Gal
# Method in brief: (§1)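 Glycan array binding is given as a within-array Z-score, which can be read as non-binding when negative. The arrays, 3228 of them, came from the Consortium for Functional Glycomics database and were retained only where the protein sequence was available. Z-scores were averaged across arrays of the same protein sequence at different concentrations or buffers and across linkers.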
# [2] = target: Fuc(a1-2)Gal(b1-3)GlcNAc(b1-2)Man(a1-3)[Fuc(a1-2)Gal(b1-3)GlcNAc(b1-2)Man(a1-6)]Man(b1-4)GlcNAc(b1-4)GlcNAc
# Method in brief: as §1
# [3] = target: Fuc(a1-2)Gal(b1-4)[Fuc(a1-3)]GlcNAc(b1-2)[Fuc(a1-2)Gal(b1-4)[Fuc(a1-3)]GlcNAc(b1-4)]Man(a1-3)[Fuc(a1-2)Gal(b1-4)[Fuc(a1-3)]GlcNAc(b1-2)Man(a1-6)]Man(b1-4)GlcNAc(b1-4)GlcNAc
# Method in brief: as §1
# [4] = target: Fuc(a1-2)[Gal(a1-3)]Gal(b1-3)GlcNAc(b1-2)Man(a1-3)[Fuc(a1-2)[Gal(a1-3)]Gal(b1-3)GlcNAc(b1-2)Man(a1-6)]Man(b1-4)GlcNAc(b1-4)GlcNAc
# Method in brief: as §1
# [5] = target: Fuc(a1-2)[Gal(a1-3)]Gal(b1-3)GlcNAc(b1-2)Man(a1-3)[Fuc(a1-2)[Gal(a1-3)]Gal(b1-3)GlcNAc(b1-2)Man(a1-6)]Man(b1-4)GlcNAc(b1-4)[Fuc(a1-6)]GlcNAc
# Method in brief: as §1
# [6] = target: Fuc(a1-2)[Gal(a1-3)]Gal(b1-3)GlcNAc(b1-3)GalNAc
# Method in brief: as §1
# [7] = target: Fuc(a1-2)[Gal(a1-3)]Gal(b1-4)GlcNAc
# Method in brief: as §1
# [8] = target: Fuc(a1-2)[Gal(a1-3)]Gal(b1-4)[Fuc(a1-3)]GlcNAc(b1-3)GalNAc
# Method in brief: as §1
# [9] = target: Fuc(a1-2)[GalNAc(a1-3)]Gal(b1-3)GalNAc(a1-3)[Fuc(a1-2)]Gal(b1-4)GlcNAc
# Method in brief: as §1
# [10] = target: Gal(a1-3)Gal(b1-4)GlcNAc(b1-2)Man
# Method in brief: as §1
# [11] = target: Gal(a1-3)[Gal(a1-4)]Gal(b1-4)GlcNAc
# Method in brief: as §1
# [12] = target: Gal(a1-6)Glc
# Method in brief: as §1
# [13] = target: Gal(b1-3)GalNAc(b1-3)Gal
# Method in brief: as §1
# [14] = target: Gal(b1-3)GlcNAc
# Method in brief: as §1
# [15] = target: Gal(b1-3)[Fuc(a1-4)]GlcNAc(b1-3)Gal(b1-4)[Fuc(a1-3)]GlcNAc
# Method in brief: as §1
# [16] = target: Gal(b1-3)[Fuc(a1-4)]GlcNAc(b1-6)GalNAc
# Method in brief: as §1
# [17] = target: Gal(b1-3)[Neu5Ac(a2-6)]GlcNAc(b1-4)Gal(b1-4)Glc
# Method in brief: as §1
# [18] = target: Gal(b1-4)Glc
# Method in brief: as §1
# [19] = target: Gal(b1-4)GlcNAc(b1-2)Man(a1-3)[Gal(b1-4)GlcNAc(b1-2)Man(a1-6)][Gal(b1-4)GlcNAc(b1-4)]Man(b1-4)GlcNAc(b1-4)[Fuc(a1-6)]GlcNAc
# Method in brief: as §1
# [20] = target: Gal(b1-4)GlcNAc(b1-2)[Gal(b1-4)GlcNAc(b1-6)]Man(a1-6)[Gal(b1-4)GlcNAc(b1-2)Man(a1-3)]Man(b1-4)GlcNAc(b1-4)GlcNAc
# Method in brief: as §1
# [21] = target: Gal(b1-4)GlcNAc(b1-3)Gal(b1-4)Glc
# Method in brief: as §1
# [22] = target: Gal(b1-4)GlcNAc(b1-3)Gal(b1-4)GlcNAc(b1-3)Gal(b1-4)GlcNAc(b1-2)Man(a1-3)[Gal(b1-4)GlcNAc(b1-3)Gal(b1-4)GlcNAc(b1-3)Gal(b1-4)GlcNAc(b1-2)Man(a1-6)]Man(b1-4)GlcNAc(b1-4)[Fuc(a1-6)]GlcNAc
# Method in brief: as §1
# [23] = target: Gal(b1-4)GlcNAc(b1-3)Gal(b1-4)GlcNAc(b1-3)GalNAc
# Method in brief: as §1
# [24] = target: Gal(b1-4)GlcNAc(b1-3)GalNAc
# Method in brief: as §1
# [25] = target: Gal3S(b1-3)GalNAc
# Method in brief: as §1
# [26] = target: Gal6S(b1-3)GlcNAc
# Method in brief: as §1
# [27] = target: GalNAc(b1-3)Gal(a1-6)Gal(b1-4)Glc
# Method in brief: as §1
# [28] = target: Glc(b1-4)Glc
# Method in brief: as §1
# [29] = target: GlcNAc(b1-2)[GlcNAc(b1-4)]Man(a1-3)[GlcNAc(b1-4)][GlcNAc(b1-2)[GlcNAc(b1-6)]Man(a1-6)]Man(b1-4)GlcNAc(b1-4)GlcNAc
# Method in brief: as §1
# [30] = target: GlcNAc(b1-3)Gal(b1-4)GlcNAc(b1-3)Gal(b1-4)GlcNAc(b1-3)Gal(b1-4)GlcNAc(b1-3)Gal(b1-4)GlcNAc(b1-2)[GlcNAc(b1-3)Gal(b1-4)GlcNAc(b1-3)Gal(b1-4)GlcNAc(b1-3)Gal(b1-4)GlcNAc(b1-3)Gal(b1-4)GlcNAc(b1-6)]Man(a1-6)[GlcNAc(b1-3)Gal(b1-4)GlcNAc(b1-3)Gal(b1-4)GlcNAc(b1-3)Gal(b1-4)GlcNAc(b1-3)Gal(b1-4)GlcNAc(b1-2)Man(a1-3)]Man(b1-4)GlcNAc(b1-4)[Fuc(a1-6)]GlcNAc
# Method in brief: as §1
# [31] = target: GlcNAc(b1-3)Gal(b1-4)GlcNAc(b1-6)[GlcNAc(b1-3)]Gal(b1-4)GlcNAc
# Method in brief: as §1
# [32] = target: GlcNAc(b1-3)[GlcNAc(b1-4)][GlcNAc(b1-6)]GlcNAc
# Method in brief: as §1
# [33] = target: GlcNAc6S(b1-3)Gal(b1-4)GlcNAc
# Method in brief: as §1
# [34] = target: Man(a1-2)Man(a1-3)[Man(a1-2)Man(a1-6)]Man(a1-6)[Man(a1-2)Man(a1-2)Man(a1-3)]Man
# Method in brief: as §1
# [35] = target: Neu5Ac(a2-3)Gal(b1-3)GlcNAc(b1-6)GalNAc
# Method in brief: as §1
# [36] = target: Neu5Ac(a2-3)Gal(b1-3)[Fuc(a1-4)]GlcNAc(b1-3)Gal(b1-3)[Fuc(a1-4)]GlcNAc
# Method in brief: as §1
# [37] = target: Neu5Ac(a2-3)Gal(b1-3)[GlcNAc(b1-6)]GalNAc
# Method in brief: as §1
# [38] = target: Neu5Ac(a2-3)Gal(b1-4)GlcNAc(b1-2)Man
# Method in brief: as §1
# [39] = target: Neu5Ac(a2-3)Gal(b1-4)[Fuc(a1-3)]GlcNAc(b1-3)Gal
# Method in brief: as §1
# [40] = target: Neu5Ac(a2-3)[GalNAc(b1-4)]Gal(b1-4)GlcNAc(b1-3)GalNAc
# Method in brief: as §1
# [41] = target: Neu5Ac(a2-6)Gal(b1-4)GlcNAc(b1-2)Man
# Method in brief: as §1
# [42] = target: Neu5Ac(a2-6)Gal(b1-4)GlcNAc(b1-2)Man(a1-3)[Neu5Ac(a2-6)Gal(b1-4)GlcNAc(b1-2)Man(a1-6)]Man(b1-4)GlcNAc(b1-4)GlcNAc
# Method in brief: as §1
# [43] = target: Neu5Ac(a2-6)Gal(b1-4)GlcNAc(b1-2)Man(a1-6)[GlcNAc(b1-2)Man(a1-3)]Man(b1-4)GlcNAc(b1-4)GlcNAc
# Method in brief: as §1
# [44] = target: Neu5Ac(a2-6)Gal(b1-4)GlcNAc(b1-3)Gal(b1-4)GlcNAc(b1-3)Gal(b1-4)GlcNAc(b1-2)Man(a1-3)[Neu5Ac(a2-6)Gal(b1-4)GlcNAc(b1-3)Gal(b1-4)GlcNAc(b1-3)Gal(b1-4)GlcNAc(b1-2)Man(a1-6)]GalNAc
# Method in brief: as §1
# [45] = target: Neu5Ac(a2-6)Gal(b1-4)GlcNAc(b1-3)Gal(b1-4)GlcNAc(b1-3)[Neu5Ac(a2-6)Gal(b1-4)GlcNAc(b1-3)Gal(b1-4)GlcNAc(b1-6)]GalNAc
# Method in brief: as §1
# [46] = target: Neu5Ac(a2-6)Gal(b1-4)GlcNAc(b1-6)GalNAc
# Method in brief: as §1
# [47] = target: Neu5Ac(a2-8)Neu5Ac
# Method in brief: as §1
# [48] = target: Neu5Ac(a2-8)Neu5Ac(a2-8)Neu5Ac(a2-3)[GalNAc(b1-4)]Gal(b1-4)Glc
# Method in brief: as §1
# [49] = target: Neu5Gc(a2-3)Gal(b1-3)GlcNAc
# Method in brief: as §1
# [50] = target: Neu5Gc(a2-8)Neu5Gc(a2-3)Gal(b1-4)GlcNAc
# Method in brief: as §1
binder,measurement,setting,value
"CcfD (Bacteroides fragilis), Q5L9G4 (protein) MKKQNSIYTLLIALLCFVSSCDYLGVSDQLAGGLQNTEQVFDNVSYTKRWYANVFAGIPDYSGINSVNVGAFKNPWTGMCDELVVGYGNSSKYNNSDRNAANMGFHRYGDCYKYIRQANIFLQKAHPIMTTGTQGDQLLEDELTQMKANVRFMRAFYHYLLFEQYGPIILVKDKIYNATEDQDVPRNTVDEVIEYIDSELTAVASELTQEPIFEDKDYRAWPTKGVALAVRAKLWLYAASPLLNGGYREALSVTNPDGTRLFPDYDAGKWEKALAACKDFIDYAEAGRYELYKEYKDDNGAVIDPDKSVYNLFQKYTHEIIWATANNDWGGMNGDAFDRRIAPRCEKNGLGSTGVTQELVDAFYMKDGFPVSATAYLPQSTLYQEEGYGTYKDQNDNFSKKYTNVTVSNRYLNREPRFYNTVFFNGRQWPVSCNQVLFYNGGNSGVQEGQATLTGYMLFKRFNRSVSLTNPGVASQFRPSIIFRLADFYLMYAEAANEVNPNDARVLKYLNLVRERAGLPDIETLNPAIRGNQELQRAAIQRERQIELATEGQRYFDVRRWMIADKNGEGRQNGYVHGMNVRGESNDKEDFNRIVEASQIVFNRKMYLYPMPDSEMRKTKNLVQNPGW",glycan array binding signal (z-score),[1],0.811
same,glycan array binding signal (z-score),[2],5.05
same,glycan array binding signal (z-score),[3],3.75
same,glycan array binding signal (z-score),[4],2.68
same,glycan array binding signal (z-score),[5],0.2
same,glycan array binding signal (z-score),[6],0.095
same,glycan array binding signal (z-score),[7],0.056
same,glycan array binding signal (z-score),[8],0.64
same,glycan array binding signal (z-score),[9],2.62
same,glycan array binding signal (z-score),[10],-0.588
same,glycan array binding signal (z-score),[11],-1.43
same,glycan array binding signal (z-score),[12],-0.384
same,glycan array binding signal (z-score),[13],-0.456
same,glycan array binding signal (z-score),[14],0.42
same,glycan array binding signal (z-score),[15],2.86
same,glycan array binding signal (z-score),[16],-0.036
same,glycan array binding signal (z-score),[17],0.607
same,glycan array binding signal (z-score),[18],-0.056
same,glycan array binding signal (z-score),[19],3.04
same,glycan array binding signal (z-score),[20],-0.896
same,glycan array binding signal (z-score),[21],0.627
same,glycan array binding signal (z-score),[22],1.57
same,glycan array binding signal (z-score),[23],0.43
same,glycan array binding signal (z-score),[24],-0.998
same,glycan array binding signal (z-score),[25],0.942
same,glycan array binding signal (z-score),[26],1.26
same,glycan array binding signal (z-score),[27],-0.64
same,glycan array binding signal (z-score),[28],1.59
same,glycan array binding signal (z-score),[29],-0.548
same,glycan array binding signal (z-score),[30],6.49
same,glycan array binding signal (z-score),[31],0.069
same,glycan array binding signal (z-score),[32],2.83
same,glycan array binding signal (z-score),[33],-0.516
same,glycan array binding signal (z-score),[34],2.93
same,glycan array binding signal (z-score),[35],-0.64
same,glycan array binding signal (z-score),[36],-0.68
same,glycan array binding signal (z-score),[37],0.22
same,glycan array binding signal (z-score),[38],-0.338
same,glycan array binding signal (z-score),[39],0.036
same,glycan array binding signal (z-score),[40],0.036
same,glycan array binding signal (z-score),[41],-0.522
same,glycan array binding signal (z-score),[42],0.561
same,glycan array binding signal (z-score),[43],4.06
same,glycan array binding signal (z-score),[44],2.39
same,glycan array binding signal (z-score),[45],2.75
same,glycan array binding signal (z-score),[46],-1.06
same,glycan array binding signal (z-score),[47],-0.378
same,glycan array binding signal (z-score),[48],-0.936
same,glycan array binding signal (z-score),[49],-0.456
same,glycan array binding signal (z-score),[50],-1.19
